Measurements taken from PubChem BioAssay (NCI).
Values joined by “and” are separate entries in the source; they are usually repeats but may differ in a detail not shown here. Identical values can stand only once. This is part of a sample that, as a whole, favours compounds with a hit. Of some 83,000 tested, about 20% had one in any assay.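 Cells were grown in 96-well plates and exposed to the test compound at a single concentration for 48 hours; results are reported as percent growth, with values below 10 considered active.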 Active and inactive are the calls of the source.

How the values were obtained:
Test in all cases: NCI-60 one-dose screen, 48 h (100 = growth as untreated, 0 = no growth, -100 = all killed)
Settings in all cases: 10 µM unless noted
[1] = system: NCI-H23 lung
[2] = system: NCI-H226 lung
[3] = system: NCI-H322M lung
[4] = system: HOP-62 NSCLC
[5] = system: NCI-H460 lung
[6] = system: HOP-92 NSCLC
[7] = system: NCI-H522 lung
[8] = system: A549/ATCC NSCLC
[9] = system: 786-0 renal
[10] = system: COLO 205 colon
[11] = system: DU-145 prostate
[12] = system: K-562 leukemia
[13] = system: MALME-3M melanoma
[14] = system: MDA-MB-231 breast
[15] = system: RXF 393 renal
[16] = system: SF-268 CNS
[17] = system: SF-295 CNS
[18] = system: SF-539 CNS
[19] = system: UACC-257 melanoma
[20] = system: M14 melanoma

Measured: growth

Nc1cc(-c2c[nH]c3ccc(Br)cc23)nc2cc(-c3c[nH]c4ccccc34)nn12
active: [1] -68.9% | [2] 3.69% | [3] -18.8% | [4] -61.9% | [5] -53.1% | [6] -50.8% | [7] -77% | [8] -47.2% | [9] -68.2% | [10] -87% | [11] -47.5% | [12] 6.16% | [13] -88.1% | [14] -83.3% | [15] -76.7% | [16] -44.5% | [17] -87.6% | [18] -93.5% | [19] -86.9% | [20] -69.4%

COc1cc(/C=C/C(=O)c2ccc(S(=O)(=O)NCCNc3nc(N(C)C)nc(N4CCOCC4)n3)cc2)cc(OC)c1OC
inactive: [2] 11.5% | [3] 57.2% | [6] 50.1% | [8] 26.5% | [10] 28.3% | [11] 13.8% | [13] 41.2%
active: [1] 3.66% | [4] -19.1% | [5] -100% | [7] -100% | [9] -65.1% | [12] -67.8% | [14] -82% | [15] -100% | [16] -3.35% | [17] -68.1% | [18] -87.3% | [19] -26.5% | [20] -54.7%

CS(=O)(=O)Nc1cccc(-n2c(COc3ccc(OC(F)(F)F)cc3)nc3ccccc32)c1
inactive: [1] 84.7% and 104% | [2] 83.3% and 103% | [3] 101% and 121% | [4] 96.2% and 97.2% | [5] 110% | [6] 59.6% and 108% | [7] 84.8% and 101% | [8] 96.1% and 111% | [9] 110% and 103% | [10] 100% and 113% | [11] 105% and 121% | [12] 82.2% and 107% | [13] 89.6% and 102% | [14] 92.4% and 110% | [15] 85.8% and 110% | [16] 90% and 113% | [17] 92.7% and 100% | [18] 81.1% and 105% | [19] 106% and 109% | [20] 114% and 107%

COc1ccc(N=Nc2c(N)nn3c(-c4cc5ccccc5oc4=O)ccnc23)cc1
inactive: [1] 36.6% | [3] 63.4% | [4] 14.7% | [5] 17.2% | [6] 34.3% | [7] 72.7% | [8] 59.4% | [9] 15.6% | [10] 63.9% | [11] 61.9% | [12] 51.5% | [13] 49.3% | [15] 10.1% | [16] 57.8% | [17] 34.5% | [18] 15.2% | [19] 88.4% | [20] 59.5%
active: [2] 3.29% | [14] -3.18%

O=C(NN1C(=O)/C(=C/C=C/c2ccc([N+](=O)[O-])o2)SC1=S)c1ccc(O)cc1
active: [1] -85.7% | [2] -86.3% | [3] -78.5% | [4] -99.5% | [5] -54% | [6] -81% | [7] -98.1% | [8] -81.5% | [9] -90.4% | [10] -94.8% | [11] -100% | [12] 0.602% | [13] -97.9% | [14] -95.9% | [15] -86.2% | [16] -74.3% | [17] -85.6% | [18] -100% | [19] -90.4% | [20] -81.9%

CN1CCN(c2ccc3c4c(cccc24)C(=O)N(c2cccc(-c4nn(-c5ccccc5)cc4-c4nc5ccccc5s4)c2)C3=O)CC1
active: [12] -57.6%
inactive: [1] 97.9% | [2] 95.9% | [3] 111% | [4] 114% | [5] 18.5% | [6] 71.7% | [7] 110% | [8] 97.9% | [9] 46.5% | [10] 91.1% | [11] 58.4% | [13] 74.4% | [14] 33.7% | [15] 72.9% | [16] 100% | [17] 112% | [18] 81.6% | [19] 119% | [20] 90.6%

C/C(=N\Nc1ccc(S(N)(=O)=O)cc1)c1cnn(-c2cc(=O)[nH]c3ccc(Br)cc23)c1C
active: [6] -2.47% | [7] 5.07%
inactive: [1] 69.9% | [2] 62.3% | [3] 77.7% | [4] 63.4% | [5] 77.9% | [8] 100% | [9] 85.9% | [10] 85.5% | [11] 77.9% | [12] 35% | [13] 21.7% | [14] 31.4% | [15] 68.6% | [16] 57.3% | [17] 91.9% | [18] 41.6% | [19] 66.3% | [20] 73%

NCCCCn1c(SCCc2c[nH]c3ccccc23)nnc1-c1ccc2ccccc2n1
active: [4] -49.7% | [5] -76.9% | [6] -8.52% | [7] -73.1% | [8] 8.17% | [9] -92.3% | [10] -66.6% | [12] -35.4% | [13] -99.4% | [14] -83.7% | [15] -38.3% | [17] -83.4% | [18] -99% | [19] -89.8% | [20] -90.1%
inactive: [1] 11.4% | [2] 55.2% | [3] 18.1% | [11] 42.8% | [16] 42.4%

O=C(N/N=C/c1ccc(-c2cccc([N+](=O)[O-])c2)s1)c1[nH]c2ccc(Br)cc2c1-c1ccccc1
inactive: [1] 81.3% | [2] 94.8% | [3] 99.2% | [4] 64.4% | [5] 84.6% | [6] 94.4% | [7] 66.5% | [8] 91.4% | [9] 92.6% | [10] 97.7% | [11] 106% | [12] 92.7% | [13] 86.1% | [14] 74.6% | [15] 90.8% | [16] 92.7% | [17] 103% | [18] 96.6% | [19] 85.6% | [20] 75.2%

COc1ccc(C(=O)/C=C/c2ccc3c(c2)OCCO3)cc1S(N)(=O)=O
inactive: [1] 73% | [2] 116% | [3] 84.6% | [4] 29.7% | [5] 68.3% | [6] 94.5% | [7] 43.8% | [8] 47.6% | [9] 76.5% | [10] 91.9% | [11] 44.7% | [12] 16.7% | [13] 88.3% | [14] 86.5% | [15] 88.5% | [16] 111% | [17] 79.5% | [18] 44.9% | [19] 77.9% | [20] 89.7%

C=CCSc1nnc(-c2ccc(-c3nc4ccc(Cl)cc4[nH]3)cc2)o1
inactive: [1] 76.2% | [2] 103% | [3] 86.7% | [4] 39.9% | [5] 38.1% | [6] 81.8% | [7] 29.8% | [8] 60.3% | [9] 76.4% | [10] 55.7% | [11] 85% | [12] 19.5% | [13] 39.3% | [14] 41.2% | [15] 53.1% | [16] 75.7% | [17] 58.2% | [18] 56.3% | [19] 68.2% | [20] 28.7%

COc1cc(C=O)ccc1Oc1nc(Nc2ccc(F)cc2)nc(N(C)C)n1
inactive: [1] 59.8% and 65.8% | [2] 75.4% and 81.6% | [3] 96.5% and 78.9% | [4] 90% and 85.7% | [5] 80.2% and 52.3% | [6] 87.3% and 65.7% | [7] 88.6% and 82.1% | [8] 95.1% and 91% | [9] 78.4% and 52% | [10] 110% and 103% | [11] 90% and 72.7% | [12] 55.6% and 35.2% | [13] 75.8% and 82.1% | [14] 90.1% and 76.2% | [15] 91.9% and 64.9% | [16] 73.2% and 66.9% | [17] 65.5% and 82.7% | [18] 92.9% and 42.8% | [19] 57.7% and 102% | [20] 93.4% and 65.3%
